Laboratory results as given in PubChem BioAssay.
Results filed as inconclusive are left out. Values without a mark were called inactive. The source made the active and inactive calls.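 Rule for the calls, unless noted: active = viability at or below 27.92% in each of two runs, the all-compound median minus 4 SD; inconclusive = no clear call, values can overlap the other calls; inactive = the rest.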

Test: growth suppression of beta-catenin knockout HCT116, pilot screen, human colon tumor cells (AID 823;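 active = cell viability at or below a set limit in both duplicate runs, the limit being the all-compound median minus 4 SD, cut at about 23% in these data, passing the limit was not always enough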;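 note: 0% = wells killed by 20 µM Hyamine and 100% = untreated DMSO cell wells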)
Conditions: CellTiter-Glo, 60 h, at 10 µM, stronger effect = lower value
Work on O=C(NCCCN1CCCC1=O)c1ccc2c(c1)ncn2C1CCCCC1 yielded a viability of 105%.
CC(CCc1ccccc1)NC(=O)CSc1nnnn1C (stereo not given) gave a viability of 101%.
With Cc1cccc(-c2nnc(-c3ccccc3)o2)c1 the viability was 78%.
For COc1ccc2[nH]c(C)c(CCN3C(=O)C4CC=CCC4C3=O)c2c1 (stereo not given), the viability was 105%.
CCc1ccccc1NC(=O)c1cc(-c2cccc(O)c2)on1 showed a viability of 98%.
O=C(O)[C@H](Cc1ccccc1)N1Cc2ccccc2C1=O gave a viability of 95.3%.
For c1cnn(-c2nc(N3CCOCC3)nc(N3CCOCC3)n2)c1, the viability was 67.1%.
O=C(COc1ccc(S(=O)(=O)NC2CCCCC2)cc1)N1CCN(c2ccc(F)cc2)CC1 showed a viability of 65.5%.
Fc1ccc(C2CC(c3ccccc3)Nc3ncnn32)cc1 (stereo not given) gave a viability of 93.5%.
Work on Cn1c(C(=O)N2CCN(c3ncccn3)CC2)cc2c(=O)n(C)c3ccccc3c21 yielded a viability of 105%.
Cc1csc2nc(CNS(=O)(=O)c3ccc4c(c3)OCCO4)cn12 gave a viability of 91.9%.
O=C(NC1CCCCC1)c1ccc(S(=O)(=O)N2CCOCC2)cc1 gave a viability of 104%.
Molecule CC(C)CC(NS(=O)(=O)c1ccc2c(c1)oc(=O)n2C)C(=O)N1CC=C(c2ccccc2)CC1 (stereo not given) has a viability of 85.9%.
With O=C1CC(N2CCN(C/C=C/c3ccccc3)CC2)C(=O)N1CCc1ccccc1 (stereo not given) the viability was 72.8%.
Work on CC(=O)C(C)Oc1ccc2c3c(c(=O)oc2c1)CCCC3 (stereo not given) yielded a viability of 93%.
For CCOC(=O)c1c(C)n(C)c2ccc(OCC(O)CN3CCCCCC3)cc12 (stereo not given), the viability was 61.5%.
With COCCOC(=O)C1=C(C)NC2=C(C(=O)CC(C)(C)C2)C1c1ccc2c(c1)OCO2 (stereo not given) the viability was 92.9%.
COc1cc(OC)cc(C(=O)NCC2CCCO2)c1 (stereo not given) gave a viability of 94.6%.
O=C(O)c1ccc2c(c1)N(Cc1cccc(F)c1)C(=O)CS2 gave a viability of 102%.
In the case of COc1ccc(S(=O)(=O)Cc2ccc(C(=O)N3CCN(c4cccc(C)c4C)CC3)o2)cc1, the viability is reported as 13% (active).
In the case of CCSc1nc2ccccc2n1S(=O)(=O)c1ccccc1, the viability is reported as 101%.
Work on CN1CCN(Cc2ccc(-c3ccc(Cl)cc3)o2)CC1 yielded a viability of 86.1%.
CCCn1c2ccccc2c2cc(C(=O)O)ccc21 gave a viability of 106%.
With Clc1ccccc1-c1ccc(/C=N/n2cnnc2)o1 the viability was 102%.
Molecule CCOc1ccc(OCC)c(S(=O)(=O)NCc2ccc3c(c2)OCO3)c1 has a viability of 95.1%.
COc1cccc(C2NC(CCSC)(C(=O)O)C3C(=O)N(C(C)C)C(=O)C23)c1O (stereo not given) showed a viability of 95%.
In the case of O=C(NCCCN1CCc2ccccc2C1)C1CCN(c2nnc(-n3cccc3)s2)CC1, the viability is reported as 82.2%.
In the case of N#Cc1ccc(N2CCN(C(=O)c3cccc(F)c3)CC2)c(F)c1, the viability is reported as 98.4%.
Molecule COC(=O)c1sc2nc3c(cc2c1N)COC(C)(C)C3 has a viability of 101%.
In the case of O=C1CC(c2nc3ccccc3[nH]2)CN1c1ccccc1F (stereo not given), the viability is reported as 98.3%.
Work on COc1cc2[nH]c(=O)n(CCCC(=O)NCCc3ccccc3)c(=O)c2cc1OC yielded a viability of 99%.
CCOc1ccc(NC(=O)c2ccc(N)cc2)cc1 gave a viability of 91.8%.
Cc1cc(Nc2ccc(F)cc2)n2nc(C)nc2n1 gave a viability of 100%.
In the case of O=C1Nc2ccccc2C(O)(C(=O)N2CCCCC2)N1c1ccccc1 (stereo not given), the viability is reported as 98.9%.
Work on CCCCN1C(=O)C(O)(CC(=O)c2ccccc2OC)c2ccccc21 (stereo not given) yielded a viability of 79.6%.
For CCOC(=O)C1=C(C)S/C(=C\N(C)C)C1=O, the viability was 98.6%.
Work on CCC(C)NC(=O)c1ccc(CS(=O)(=O)c2ccc(OC)cc2)o1 (stereo not given) yielded a viability of 104%.
In the case of CCCCCSc1nnc2c(n1)OC(C)N(C(C)=O)c1ccccc1-2 (stereo not given), the viability is reported as 82.8%.
With O=C(c1cc(-c2cccc(O)c2)on1)N1CCc2ccccc2C1 the viability was 114%.
Molecule N=c1n(-c2ccccc2)c(O)cc(=O)n1-c1ccccc1 has a viability of 98.1%.

Test: growth suppression of PTEN-deleted HCT116, pilot screen, cell-based, HCT116 clonal line, CellTiter-Glo (AID 824);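 note: 0% = 20 µM Hyamine control and 100% = vehicle cell control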
Conditions: 60 h, at 10 µM, stronger effect = lower value
For O=C(NCCCN1CCCC1=O)c1ccc2c(c1)ncn2C1CCCCC1, the viability was 109%.
Molecule CC(CCc1ccccc1)NC(=O)CSc1nnnn1C (stereo not given) has a viability of 101%.
Work on Cc1cccc(-c2nnc(-c3ccccc3)o2)c1 yielded a viability of 81.7%.
With COc1ccc2[nH]c(C)c(CCN3C(=O)C4CC=CCC4C3=O)c2c1 (stereo not given) the viability was 89.2%.
In the case of CCc1ccccc1NC(=O)c1cc(-c2cccc(O)c2)on1, the viability is reported as 96%.
O=C(O)[C@H](Cc1ccccc1)N1Cc2ccccc2C1=O showed a viability of 97.4%.
Work on c1cnn(-c2nc(N3CCOCC3)nc(N3CCOCC3)n2)c1 yielded a viability of 72.9%.
O=C(COc1ccc(S(=O)(=O)NC2CCCCC2)cc1)N1CCN(c2ccc(F)cc2)CC1 gave a viability of 67.1%.
Work on Fc1ccc(C2CC(c3ccccc3)Nc3ncnn32)cc1 (stereo not given) yielded a viability of 98.1%.
For Cn1c(C(=O)N2CCN(c3ncccn3)CC2)cc2c(=O)n(C)c3ccccc3c21, the viability was 97.2%.
Molecule Cc1csc2nc(CNS(=O)(=O)c3ccc4c(c3)OCCO4)cn12 has a viability of 85.7%.
With O=C(NC1CCCCC1)c1ccc(S(=O)(=O)N2CCOCC2)cc1 the viability was 101%.
With CC(C)CC(NS(=O)(=O)c1ccc2c(c1)oc(=O)n2C)C(=O)N1CC=C(c2ccccc2)CC1 (stereo not given) the viability was 83.3%.
For O=C1CC(N2CCN(C/C=C/c3ccccc3)CC2)C(=O)N1CCc1ccccc1 (stereo not given), the viability was 77.6%.
With CC(=O)C(C)Oc1ccc2c3c(c(=O)oc2c1)CCCC3 (stereo not given) the viability was 91.1%.
CCOC(=O)c1c(C)n(C)c2ccc(OCC(O)CN3CCCCCC3)cc12 (stereo not given) gave a viability of 62.5%.
Work on COCCOC(=O)C1=C(C)NC2=C(C(=O)CC(C)(C)C2)C1c1ccc2c(c1)OCO2 (stereo not given) yielded a viability of 87.4%.
For COc1cc(OC)cc(C(=O)NCC2CCCO2)c1 (stereo not given), the viability was 91.7%.
In the case of O=C(O)c1ccc2c(c1)N(Cc1cccc(F)c1)C(=O)CS2, the viability is reported as 102%.
For COc1ccc(S(=O)(=O)Cc2ccc(C(=O)N3CCN(c4cccc(C)c4C)CC3)o2)cc1, the viability was 17.6% (active).
For CCSc1nc2ccccc2n1S(=O)(=O)c1ccccc1, the viability was 100%.
With CN1CCN(Cc2ccc(-c3ccc(Cl)cc3)o2)CC1 the viability was 102%.
For CCCn1c2ccccc2c2cc(C(=O)O)ccc21, the viability was 93.5%.
Molecule Clc1ccccc1-c1ccc(/C=N/n2cnnc2)o1 has a viability of 95.1%.
CCOc1ccc(OCC)c(S(=O)(=O)NCc2ccc3c(c2)OCO3)c1 showed a viability of 96.5%.
In the case of COc1cccc(C2NC(CCSC)(C(=O)O)C3C(=O)N(C(C)C)C(=O)C23)c1O (stereo not given), the viability is reported as 97.2%.
O=C(NCCCN1CCc2ccccc2C1)C1CCN(c2nnc(-n3cccc3)s2)CC1 showed a viability of 79.4%.
In the case of N#Cc1ccc(N2CCN(C(=O)c3cccc(F)c3)CC2)c(F)c1, the viability is reported as 87.8%.
In the case of COC(=O)c1sc2nc3c(cc2c1N)COC(C)(C)C3, the viability is reported as 94.1%.
O=C1CC(c2nc3ccccc3[nH]2)CN1c1ccccc1F (stereo not given) showed a viability of 92.5%.
COc1cc2[nH]c(=O)n(CCCC(=O)NCCc3ccccc3)c(=O)c2cc1OC showed a viability of 94.5%.
For CCOc1ccc(NC(=O)c2ccc(N)cc2)cc1, the viability was 89.2%.
With Cc1cc(Nc2ccc(F)cc2)n2nc(C)nc2n1 the viability was 97.2%.
Molecule O=C1Nc2ccccc2C(O)(C(=O)N2CCCCC2)N1c1ccccc1 (stereo not given) has a viability of 92.2%.
CCCCN1C(=O)C(O)(CC(=O)c2ccccc2OC)c2ccccc21 (stereo not given) showed a viability of 89.5%.
In the case of CCOC(=O)C1=C(C)S/C(=C\N(C)C)C1=O, the viability is reported as 90.3%.
In the case of CCC(C)NC(=O)c1ccc(CS(=O)(=O)c2ccc(OC)cc2)o1 (stereo not given), the viability is reported as 93.2%.
CCCCCSc1nnc2c(n1)OC(C)N(C(C)=O)c1ccccc1-2 (stereo not given) gave a viability of 86.5%.
O=C(c1cc(-c2cccc(O)c2)on1)N1CCc2ccccc2C1 gave a viability of 99.2%.
With N=c1n(-c2ccccc2)c(O)cc(=O)n1-c1ccccc1 the viability was 99.5%.
